In experiment [1] the test system is Zika virus NS2B-NS3 protease (linked construct). Description: Primary screen NINDS Rhodamine qHTS for Zika virus inhibitors (AID 1347160). Further: nearly all actives have a fitted effect of over 55% in size. Further: potency means the concentration at half of the fitted maximal effect. The essentials: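 Rhodamine110-peptide cleavage (1.5 µM substrate) by 25 nM linked NS2B-NS3 enzyme at pH 8.0 (Tris, Tween 20), after 15 min RT preincubation with compounds; 15-min fluorescence change normalized to controls and Hill-fitted.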
In general terms: In qHTS, concentration-response curves come from the screen itself.

The nature of experiment [2]: UWB1.289 Cancer Cell Toxicity qHTS against the NCATS CANVASS Library (AID 1347347). Further: nearly all actives have a fitted effect of over 60% in size. Further: potency means the concentration at half of the fitted maximal effect. The essentials:
(§1)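 Toxicity is measured over 72 h of compound exposure at 37 degrees C under 5% CO2. Each well holds 1000 cells, pre-incubated for 4 hours before dosing across an 11-point range. CellTiter-Glo luminescence gives viability.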

Experiment [3] can be described thus: OV-SAHO Cancer Cell Toxicity qHTS against the NCATS CANVASS Library (AID 1347348). Further: nearly all actives have a fitted effect of over 55% in size. Further: potency means the concentration at half of the fitted maximal effect. The method in brief:
as §1

Experiment [4] can be described thus: A2780 Cisplatin Sensitive Ovarian Cancer Cell Toxicity qHTS against the NCATS CANVASS Library (AID 1347353). Further: nearly all actives have a fitted effect of over 60% in size. Further: potency means the concentration at half of the fitted maximal effect. The essentials: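 Cells are plated at 750 per well and rest for 4 hours. Compounds are added across eleven concentrations, and incubated 72 hours before ATP is quantified by luminescence.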
Experiment [5] is described as follows: UWB1.289-WTBRCA1 Cancer Cell Toxicity qHTS against the NCATS CANVASS Library (AID 1347354). The method in brief:
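First, 1000 cells go into each well and rest for 4 hours. Next, an 11-point dilution range is pinned in. Plates then incubate 72 hours before CellTiter-Glo addition and luminescence reading.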

Experiment [6] is described as follows: HEK293 18hr Apoptosis Induction qHTS against the NCATS CANVASS Library (AID 1347357). The method in brief: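 Cells seeded at 500/well in DMEM + 10% FBS. Compounds pinned, 11 concentrations. 18 h, 37 degrees C/5% CO2. Caspase-Glo 3/7 added, 15 min RT dark, luminescence read.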
The test system of experiment [7] is NAD(P)H diaphorase (Clostridium kluyveri). In words: Diaphorse counterscreen qHTS: Assay Interference Panel against the NCATS CANVASS Library (AID 1347362). The method in brief: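 Clostridium kluyveri diaphorase in PBS + 0.01% Tween-20 preincubated 15 min with compounds. Resazurin and NADH then added for 5 min at room temperature in the dark; resorufin fluorescence read (ex 525, em 598).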
Background: The purpose of a counterscreen is to sort out artefacts and off-target activity.

Experiment [8] is described as follows: G06 Cancer Cell Toxicity qHTS against the NCATS CANVASS Library (AID 1347368). Further: nearly all actives have a fitted effect of over 60% in size. Further: potency means the concentration at half of the fitted maximal effect. The method in brief: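 Cells were plated at 500 per well, then compounds were added over an 11-point range. After 72 hr at 37C, CellTiterGlo was added and luminescence measured as ATP content.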
Experiment [9] can be described thus: qHTS for ATAD5 Antagonist screened against the NCATS CANVASS Library (AID 1347370).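 Further: HEK293T cells carrying an ATAD5 luciferase reporter co-treated with 10 µM 5-fluorouridine; series mostly up to about 46 µM; nearly all actives have a fitted effect of over 65% in size.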 The essentials:
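Compounds (11-point) co-dosed with 10 µM 5-FUrd for 16 h at 37 °C onto HEK293T-ATAD5 luciferase reporter cells. Viability measured by CellTiter-Fluor fluorescence, then ATAD5 reporter signal by luminescence.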

Experiment [10] can be described thus: qHTS for Hypoxia signaling pathway (HIF-1) agonists against the NCATS CANVASS Library (AID 1347375). The method in brief:
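Cells plated and rested 5 h, compounds pinned in DMSO across 11 concentrations, incubated 17 h at 37C, loaded with CCF4-AM for 2 h, fluorescence read at 460 and 530 nm, then CellTiter-Glo luminescence measured for viability and normalization.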

The nature of experiment [11]: Cytotoxicity qHTS for assessment of Hepg2 cells membrane integrity screened against the NCATS CANVASS Library (AID 1347387). The method in brief:
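Cells were seeded at 2000 per well and left overnight to attach. Compounds were pin-transferred to give 0.59 nM - 46 uM in an 11-point series and incubated 5 hr at 37C. CytoTox-ONE reagent was added and, after 10 min at room temperature, fluorescence (ex 560, em 590 nm) was read.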

A short description of experiment [12]: qHTS for activators of Nrf2/ARE signaling pathway screened against the NCATS CANVASS Library (AID 1347391). Further: nearly all actives have a fitted effect of over 60% in size. Further: potency means the concentration at half of the fitted maximal effect. The essentials: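 Beta-lactamase reporter signal, read as 460 and 530 nm emission under 405 nm excitation after 2 h CCF4 loading, reflected ARE activation in HepG2 cells treated 16 h with an 11-point series.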
Experiment [13] can be described thus: qHTS for activators of dead-cell proteases activity screened against the NCATS CANVASS Library (AID 1347392).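 Further: luminescence from protease leaking out of membrane-damaged cells cleaving impermeant substrate; rising signal means more cytotoxicity.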 The essentials:
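HepG2, 2000 cells/well, 18 h attach; cpd 11-pt, 5 h 37C 5% CO2; CytoTox-Glo (AAF-aminoluciferin) 15 min RT; luminescence read.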

Experiment [14] in a line: Redox Reaction Profiling qHTS: Assay Interference Panel against the NCATS CANVASS Library (AID 1347401). The essentials:
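Fluorescence read-out (525 nm excitation, 598 nm emission) at time zero and after 15 min in the dark tracked resorufin formation. Mix: 5 uM resazurin, 200 uM DTT, HEPES pH 7.3 buffer with NaCl.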

A short description of experiment [15]: Panc-1005 Cancer Cell Toxicity qHTS against the NCATS CANVASS Library (AID 1347349). Further: nearly all actives have a fitted effect of over 60% in size. Further: potency means the concentration at half of the fitted maximal effect. The method in brief: as §1
A short description of experiment [16]: KB-8-5-11 Cancer Cell Toxicity qHTS against the NCATS CANVASS Library (AID 1347364). Further: nearly all actives have a fitted effect of over 75% in size. Further: potency means the concentration at half of the fitted maximal effect. The method in brief: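 Terse: KB-8-5-11, 500 cells/well, 72 hr, 37C/5% CO2, 11-pt titration, CellTiter-Glo readout; confirmatory runs ± 1uM tariquidar in medium.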
Experiment [17] in a line: SDT Cancer Cell Toxicity qHTS against the NCATS CANVASS Library (AID 1347365). Further: nearly all actives have a fitted effect of over 60% in size. Further: potency means the concentration at half of the fitted maximal effect. The essentials: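 Cytotoxicity is measured from cellular ATP: compounds in an 11-point concentration series are pinned onto SDT cells, incubated 72 hr at 37C, then CellTiterGlo is added and luminescence read.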
Experiment [18] in a line: qHTS for Hypoxia signaling pathway (HIF-1) antagonists against the NCATS CANVASS Library (AID 1347374). Further: nearly all actives have a fitted effect of over 60% in size. Further: potency means the concentration at half of the fitted maximal effect. The method in brief: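 Antagonism scored as loss of CoCl2-driven (60 uM stock added) HRE beta-lactamase signal, read by CCF4 FRET at 460/530 nm. Compounds were tested in an 11-point series on ME-180 reporter cells for 17 hrs at 37C, with parallel CellTiter-Glo cytotoxicity.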

The nature of experiment [19]: Vero-766 cells viability qHTS against the NCATS CANVASS Library: Counterscreen for Zika virus inhibition assay (AID 1347394). Further: nearly all actives have a fitted effect of over 60% in size. Further: potency means the concentration at half of the fitted maximal effect. The essentials: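 Vero 766, no virus; 1000 cells/well; o/n attach; cpd 11-pt; 72 h, 37C, 5% CO2; CTG luminescence; cell-free media wells = 100% inhibition.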
The nature of experiment [20]: qHTS for inhibitors of Wild type Zika virus screened against the NCATS CANVASS Library (AID 1347396).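 Further: ATP luminescence of surviving cells so rescue from viral cell killing; series mostly up to about 46 µM.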 The method in brief:
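Luminescent CellTiter Glo read-out of virus-induced cytotoxicity, 72 h post-infection, in Vero 766 cells. Compounds were tested at 11 concentrations; uninfected, vehicle-treated wells defined 100% inhibition.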

Inconclusive results are not listed. Values without a mark were called inactive. Active and inactive are the calls of the source. The call rests on the fitted dose curve; in most records, active means well fitted curve in the direction sought with a large enough effect; inconclusive means small, poorly fitted or top-dose-only effect, or another doubt; inactive means no such curve, though single readings can be large; an effect the other way counts as inactive or inconclusive. Peptide text beside a SMILES is read from it. * marks the point of attachment. Octanoyl = CCCCCCCC(=O)*

Regarding `COc1ccc(/C=C2\COc3cc(O)ccc3C2=O)cc1`, the Potency in [1] is 22 µM (active); in [4], 14.8 µM (active); in experiment [12], 8.31 µM (active). For the same compound, the Potency result in experiment [2], in [3], in [5], in experiment [6], in [7] and in experiment [8] was “inactive” in each case. In addition, the Potency entry in [9], in experiment [10], in experiment [13] and in experiment [14] was “inactive” in each case. For the same compound, the compound was called inactive in experiment [11].
In the case of `C[C@@H](O)[C@H]1OC(=O)C=C2[C@]3(C)[C@H]4[C@H](OC(=O)[C@@]4(C)[C@@H](O)[C@H]4O[C@H]43)[C@H]3O[C@@]231`, the Potency result in experiment [1], in experiment [6], in experiment [7], in experiment [9], in experiment [10] and in [13] was “inactive” throughout. The Potency result in experiment [14] was “inactive”. Moreover, the Potency is 2.65 µM (active) in experiment [2]; 1.33 µM (active) in experiment [3]; 2.11 µM (active) in [15]; 0.833 µM (active) in experiment [4]; 1.48 µM (active) in experiment [16]; 1.18 µM (active) in experiment [17]. Besides, the Potency is 1.48 µM (active) in experiment [8], 1.49 µM (active) in [18] and 9.33 µM (active) in [19]. For the same compound, the compound was classed as inactive in [11].
Turning to `CCCCCCCC(=O)N[C@@H](CC(C)C)C(=O)N[C@H](C=O)CCC(=O)O` (Octanoyl-Leu-Glu-aldehyde), the Potency in experiment [1] is 39.2 µM (active). Further, the Potency result in [2], in experiment [3], in experiment [15], in experiment [4], in experiment [5] and in experiment [6] was “inactive” in each case. For the same compound, the Potency result in [7], in experiment [16], in [17], in experiment [8], in experiment [9] and in experiment [18] was “inactive” each time. The Potency entry in [10], in experiment [12], in [13], in [19], in experiment [20] and in experiment [14] was “inactive” each time. The outcome in experiment [11] was inactive.
Consider `Oc1ccc([C@H]2Oc3ccc(/C=C/c4cc(O)cc(O)c4)cc3C2c2cc(O)cc(O)c2)cc1` (some centres not stated), for which the Potency in [1] was 24.7 µM (active). Besides, the Potency entry in experiment [3], in experiment [15], in experiment [4], in [5], in experiment [7] and in experiment [16] was “inactive” in each case. For the same compound, the Potency entry in experiment [17], in [8], in [9], in experiment [10], in experiment [12] and in [20] was “inactive” in each case. Also, the Potency entry in [14] is “inactive”. The compound was called inactive in experiment [11].
Turning to `O=C1CC(c2cc(O)cc(O)c2)Oc2cc(O)ccc21` (configuration not stated), the Potency in experiment [1] was 34.9 µM (active); in [4], 3.72 µM (active). Also, the Potency result in experiment [15], in experiment [5], in [16], in [9], in experiment [18] and in experiment [10] was “inactive” each time. Moreover, the Potency result in [13], in [19], in experiment [20] and in experiment [14] was “inactive” each time. Further, the compound was called inactive in [11].
Regarding `CCCCCCCCCCCCCCCC(=O)OC/C=C(\C)CCCC(C)CC(C)C(C)C` (configuration not stated), in experiment [1], the Potency was 55.3 µM (active). Besides, the Potency result in [2], in experiment [3], in experiment [4], in experiment [5], in experiment [6] and in experiment [7] was “inactive” in each case. Also, the Potency entry in [16], in experiment [17], in experiment [8], in experiment [9], in experiment [18] and in experiment [10] was “inactive” throughout. The Potency entry in experiment [12], in experiment [13], in experiment [19], in [20] and in experiment [14] was “inactive” throughout. In experiment [11], the call was inactive.
For the compound `C=C[C@]1(C)CC[C@@H]([C@H](C)C(=O)/C=C/C(C)C)O1`, the Potency result in [1], in experiment [2], in experiment [15], in [4], in [5] and in experiment [6] was “inactive” throughout. Also, the Potency result in [7], in experiment [16], in experiment [17], in experiment [8], in experiment [9] and in experiment [18] was “inactive” throughout. Also, the Potency entry in experiment [10], in experiment [12], in experiment [13], in experiment [19], in experiment [20] and in experiment [14] was “inactive” throughout. Besides, the outcome in experiment [11] was inactive.

Source of the values: PubChem BioAssay (NCATS).
